Screening results as filed in PubChem BioAssay.
Most compounds without a hit are left out; they make up all but 7.9% or so of the library.
HT1080-NT tox: kills 2HG-producing HT-1080-NT fibrosarcoma cells. AID 686970. HT-1080-NT fibrosarcoma viability, CellTiter-Glo ATP luminescence, 48 h. Potency, µM (series often up to 46.1 µM), without a hit: top-dose activity, negative = less viability, actives largely listed as cytotoxic. 1.6% of 360,000 active;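 note: NT is the 2HG producing partner of a matched IDH1 knockdown line; 0% = DMSO-treated cells and -100% = media-only wells without cells; nearly all actives have a fitted effect of over 55% in size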
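Viability of the 2HG-overproducing fibrosarcoma line after 48 hours of compound exposure at 37 degrees C was determined by luminescence with CellTiter-Glo, and concentration-effect curves were then fitted and categorized.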
KB-3-1 tox: KB-3-1 parental cell cytotoxicity. KB-3-1 viability, CellTiter-Glo ATP luminescence, 72 h. Potency, µM (top dose mostly 46.1 µM), usual class: cytotoxic. 1.4% of 400,000 active. AID 1347075; note: % is set by controls: 0 for no effect and ±100 for the full control effect; nearly all actives have a fitted effect of over 60% in size
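Here the drug-naive KB-3-1 line serves as comparator for MDR sub-line selectivity; cells received compound titrations, 72 h at 37 °C, then CellTiter-Glo readout.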
SW480 rerep: DNA re-replication induction in SW480 cells. 1.8% of 340,000 active. Potency, µM (titrated, usually from 46.1 µM), for the others: top-dose re-replication activation, most hits filed as activators. SW480 DNA re-replication, Hoechst DNA content imaging, 48 h; note: % of control where 0% means no effect; nearly all actives have a fitted effect of over 55% in size
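Per well, 250 cells were exposed to pinned compound for 48 hr. Nuclear DNA was visualised with Hoechst (40 min, 37 C) and total object intensity recorded by fluorescence scanning.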
KB-V1 cytotox: kills drug-selected multidrug resistant KB-V1 cells | 3.4% of 400,000 active | KB-V1 MDR cells viability, CellTiter-Glo, 72 h | AID 1347076 | Potency, µM (highest dose often 46.1 µM), actives largely listed as cytotoxic; note: % is set by controls: 0 for no effect and ±100 for the full control effect; nearly all actives have a fitted effect of over 60% in size
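Luminescent ATP read-out (CellTiter-Glo, 10 min) measures survival of drug-selected KB-V1 MDR cells after 72 h, 37 degrees C compound exposure. Medium: phenol-red-free DMEM, 10% FBS. Values from fitted concentration-response curves.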
MCF10A rerep: induces DNA re-replication in MCF 10a normal breast cells | 2.9% of 350,000 active | AID 624296 | Potency, µM (series often up to 46.1 µM), without a hit: at the top dose activity, positive = re-replication, actives largely listed as activators | MCF 10A DNA re-replication, Hoechst nuclear intensity, 48 h; note: % of control where 0% means no effect; nearly all actives have a fitted effect of over 50% in size
HT1080 IDH1KD tx: kills HT-1080 cells with IDH1 knockdown; HT-1080 IDH1 knockdown viability, ATP luminescence, 48 h; Potency, µM (doses to about 46.1 µM), for the others: top-dose activity, negative = toxicity, hits mostly cytotoxic; 2% of 360,000 active; AID 686971;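 note: 0% = DMSO wells and -100% = cell-free medium wells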
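HT-1080-IDH1KD cells (IDH1 knocked down), 750/well in RPMI with 5% FBS, treated with compound 48 h at 37 degrees C. Viability by CellTiter-Glo luminescence, normalised to DMSO and no-cell wells; concentration-response curves classed.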
* marks the source's active call; other numbers are inactive results; [ ] = dose if it differs, or a comment. Calls come from the whole dose curve; as a rule, active = well fitted curve in the direction sought with a large enough effect; inconclusive = small, poorly fitted or top-dose-only effect, or another doubt; inactive = no such curve, though single readings can be large; an effect the other way counts as inactive or inconclusive. Potency is the fitted concentration of half-maximal effect.

O=C(Cc1ccc(F)cc1)c1ccc(O)cc1O was read as HT1080-NT tox 0%, KB-3-1 tox inactive, SW480 rerep 1%, KB-V1 cytotox inactive, MCF10A rerep 3% and HT1080 IDH1KD tx 8%.
CC(=O)Cc1nsc(NC(=O)c2ccc(-c3ccccc3Cl)o2)n1 was read as HT1080-NT tox -25%, KB-3-1 tox inconclusive, SW480 rerep inconclusive, KB-V1 cytotox inconclusive, MCF10A rerep 12µM* and HT1080 IDH1KD tx inconclusive.
For COc1ccc(-n2c(=S)[nH]c3cc(C(=O)NCc4ccc(F)cc4)ccc3c2=O)c(OC)c1 the results were HT1080-NT tox -8%, KB-3-1 tox inactive, SW480 rerep 2%, KB-V1 cytotox inactive, MCF10A rerep 2% and HT1080 IDH1KD tx -18%.
Screening O=C(CSc1nncn1-c1ccccc1F)NC1CCCCC1 returned HT1080-NT tox -2%, KB-3-1 tox inactive, SW480 rerep -3%, KB-V1 cytotox 21µM*, MCF10A rerep -2% and HT1080 IDH1KD tx 3%.
For COc1cccc2ccc(/C=C/c3ccc4c(c3)OCO4)nc12 the results were KB-3-1 tox inactive and KB-V1 cytotox inactive.
CCOc1cccc2sc(N(CCCN(C)C)C(=O)c3ccc(S(=O)(=O)N(CC)Cc4ccccc4)cc3)nc12 was read as HT1080-NT tox inconclusive, KB-3-1 tox inconclusive, SW480 rerep 25%, KB-V1 cytotox 10µM*, MCF10A rerep inconclusive and HT1080 IDH1KD tx 23µM*.
Screening COc1ccc(NC(=O)CCN2C(=O)C3CC=CCC3C2=O)cc1S(=O)(=O)N1CCCCC1 (stereo not given) returned HT1080-NT tox 11%, KB-3-1 tox inactive, SW480 rerep -3%, KB-V1 cytotox inconclusive, MCF10A rerep 1% and HT1080 IDH1KD tx 21%.
For COc1ccc2nc(C)cc(SCC(=O)Nc3c(C)cccc3C)c2c1 the results were HT1080-NT tox 2%, KB-3-1 tox inactive, SW480 rerep -4%, KB-V1 cytotox inconclusive, MCF10A rerep 1% and HT1080 IDH1KD tx 11%.
`O=C(NC(=S)Nc1ccc(N2CCCCC2)c(Cl)c1)c1ccc2c(c1)OCCO2` gave HT1080-NT tox 12µM*, KB-3-1 tox 1.2µM*, SW480 rerep inconclusive, KB-V1 cytotox inconclusive, MCF10A rerep 9.2µM* and HT1080 IDH1KD tx 18µM*.
`COc1ccc2c(C#N)c3ccccn3c2c1` gave HT1080-NT tox -1%, KB-3-1 tox inactive, SW480 rerep inconclusive, KB-V1 cytotox inactive, MCF10A rerep 23µM* and HT1080 IDH1KD tx 1%.
`N#Cc1cnn2c(-c3ccc(Cl)cc3Cl)ccnc12` gave HT1080-NT tox 24%, KB-3-1 tox inactive, SW480 rerep -11%, KB-V1 cytotox 16µM*, MCF10A rerep 8% and HT1080 IDH1KD tx 1%.
Screening CCCCC(=O)Nc1cccc(NC(=O)c2ccc3c(c2)OCO3)c1 returned HT1080-NT tox -27%, KB-3-1 tox inactive, SW480 rerep -4%, KB-V1 cytotox 13µM*, MCF10A rerep 1% and HT1080 IDH1KD tx 8%.
For CC(C)(C)NS(=O)(=O)c1ccc(NS(=O)(=O)c2ccc(F)cc2)cc1 the results were HT1080-NT tox 5%, KB-3-1 tox inactive, SW480 rerep -3%, KB-V1 cytotox inactive, MCF10A rerep 0% and HT1080 IDH1KD tx 5%.
Screening CC(C)C(OC(=O)C1=Cc2ccccc2OC1)C(=O)NCC1CCCO1 (stereo not given) returned HT1080-NT tox -5%, KB-3-1 tox inactive, SW480 rerep -8%, KB-V1 cytotox inactive, MCF10A rerep 16µM* and HT1080 IDH1KD tx 3%.
Screening COc1ccc(NC(=O)c2cc(C(C)C)on2)cc1OC returned HT1080-NT tox 13%, KB-3-1 tox inactive, SW480 rerep -2%, KB-V1 cytotox 21µM*, MCF10A rerep 21% and HT1080 IDH1KD tx -2%.
`O=C(CSc1nncs1)Nc1cccc2ccccc12` gave HT1080-NT tox 11%, KB-3-1 tox inactive, SW480 rerep -1%, KB-V1 cytotox inactive, MCF10A rerep 1% and HT1080 IDH1KD tx 13%.
Screening CCOC(=O)c1[nH]c(C)c(C(=O)OC)c1C returned HT1080-NT tox 6%, KB-3-1 tox inactive, SW480 rerep -4%, KB-V1 cytotox inactive, MCF10A rerep 12% and HT1080 IDH1KD tx 15%.
For Cc1ccc(C(=O)Nc2ccc(NC(=O)c3cccs3)cc2)cc1[N+](=O)[O-] the results were HT1080-NT tox 26%, KB-3-1 tox inactive, SW480 rerep -4%, KB-V1 cytotox inactive, MCF10A rerep 1% and HT1080 IDH1KD tx 7%.
For C=CCn1c(SCC(=O)NC2CC2)nnc1-c1cccc(OC)c1 the results were HT1080-NT tox 14%, KB-3-1 tox inactive, SW480 rerep -4%, KB-V1 cytotox inactive, MCF10A rerep 1% and HT1080 IDH1KD tx 1%.
Screening CCNC1CCC(Nc2ccnc3cc(Cl)ccc23)CC1 (stereo not given) returned HT1080-NT tox -1%, KB-3-1 tox inconclusive, SW480 rerep inconclusive, KB-V1 cytotox inconclusive, MCF10A rerep 13% and HT1080 IDH1KD tx inconclusive.
For CC1CCCC(C)N1C(=O)CSCc1ccc(Cl)cc1 (stereo not given) the results were HT1080-NT tox 1%, KB-3-1 tox inconclusive, SW480 rerep 1%, KB-V1 cytotox 18µM*, MCF10A rerep 7% and HT1080 IDH1KD tx 2%.
CCCCCCCCC1=NCCc2c1[nH]c1ccccc21 was read as HT1080-NT tox inconclusive, KB-3-1 tox inactive, SW480 rerep inconclusive, KB-V1 cytotox inactive, MCF10A rerep 12µM* and HT1080 IDH1KD tx inconclusive.
`O=C(N/N=C/c1ccc2c(c1)OCO2)c1ccc2ccccc2n1` gave HT1080-NT tox -13%, KB-3-1 tox inactive, SW480 rerep inconclusive, KB-V1 cytotox inactive, MCF10A rerep inconclusive and HT1080 IDH1KD tx inconclusive.
`O=C(O)CCCN1C(=O)C2C3CCC(C3)C2C1=O` (stereo not given) gave HT1080-NT tox 1%, KB-3-1 tox inactive, KB-V1 cytotox inconclusive and HT1080 IDH1KD tx 2%.
